Measurements reported in PubChem BioAssay.
“And” between values parts separate entries of the source, which are not always exact repeats. Identical values can stand only once. The source made the active and inactive calls.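 Rule for the calls, unless noted: active = thallium flux through the channel raised or lowered by more than 3 SD from vehicle-only wells, actives on both sides; inactive = the rest.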

Assays:
[1] = tested on: Hepatitis C virus NS3 helicase; experiment: HCV NS3 helicase inhibitors, primary screen, biochemical, fluorescence polarization, NIH Clinical Collection (AID 743270; call rule not given here); conditions: NS3 helicase binding to Cy5-dT15 DNA, stronger effect = higher value, concentration not given here
[2] = molecular target: Single-stranded DNA-binding protein (Escherichia coli (strain K12)) (UniProt P0AGE0); experiment: E. coli SSB displacement from DNA, counter-screen for HCV NS3 helicase inhibitor project, biochemical, fluorescence polarization, NIH Clinical Collection (AID 743271; in the data active = inhibition above about 28%); conditions: stronger effect = higher value, concentration not given here
[3] = fluorescence interference in NS3h assay format, artefact control for HCV NS3 helicase inhibitor project, biochemical, NIH Clinical Collection (AID 743272; call rule not given here;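 note: HCV NS3 helicase with a Cy5 labelled single stranded DNA probe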); conditions: fluorescence interference counterscreen, stronger effect = lower value
[4] = stimulators of nuclear beta-catenin in C2C12, primary screen, imaging, WNT3A-conditioned medium, mouse C2C12, NPC library (AID 1117326; in the data active = nuclear beta-catenin stimulation mostly above about 4.2%, no sharp cut-off; inactive = mostly below about 10%); conditions: stronger effect = higher value
[5] = stimulators of insulin release from INS-1E, primary screen, cell-based, 5 mM glucose, NPC library (AID 1117329;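 active = compound raises insulin release from rat beta cells at 5 mM glucose, no numeric limit stated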); conditions: rat INS-1E insulin secretion, at 10 µM, stronger effect = higher value
[6] = growth inhibition of GSK3B-pretreated HCT116 cells – cell-based, CellTiter-Glo, 0.2 to 20 µM (AID 1117336;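 active = compounds lowering colon cancer cell viability after pretreatment blocking the GSK3B kinase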); conditions: HCT116 viability after GSK3B inhibitor, at 20 µM, stronger effect = higher value
[7] = inhibition of endothelial tube formation, primary screen, imaging, VEGF stimulated, CD31 staining, tube area, NPC library (AID 1117340;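 active = compound that reduces growth-factor-driven endothelial tube area in a mixed cell culture, no cutoff stated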); conditions: VEGF-stimulated ADSC/ECFC co-culture, at 10 µM, stronger effect = higher value
[8] = glucagon-like peptide 1 release enhancers, primary assay, NCI-H716 cell line, NPC library (AID 1117341;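 active = compound raises GLP1 secretion from the human gut endocrine cells, with no numeric limit stated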); conditions: NCI-H716 cells, at 10 µM, stronger effect = higher value
[9] = HCT116 colon cancer cell growth inhibition, primary screen, CellTiter-Glo luminescence, NPC library (AID 1117342;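 active = compounds that lower survival of HCT116 colon cancer cells in the luminescence readout, no numeric limit stated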); conditions: at 20 µM (top of the series)
[10] = CellTiter-Glo luminescent readout of SW480 viability loss, NPC library primary (AID 1117343;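 active = compounds that lower viability of the colon cancer cells in the luminescence readout, with no numeric limit stated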); conditions: CellTiter-Glo luminescence; at 20 µM (top of the series)
[11] = decreased DLD-1 cellular survival, CellTiter-Glo luminescent readout, NPC compound collection, primary HTS (AID 1117346;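 active = compounds that lower survival of DLD-1 colon cancer cells in the luminescence readout, no cutoff given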); conditions: DLD-1 viability, CellTiter-Glo luminescence; at 20 µM (top of the series)
[12] = molecular target: 6-phosphogluconate dehydrogenase, decarboxylating (Homo sapiens) (UniProt P52209); experiment: 6PGD enzyme inhibitors, primary screen, biochemical, human, recombinant enzyme, NADPH absorbance (AID 1159550;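 active = at least 20% inhibition of 6-phosphogluconate dehydrogenase activity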); conditions: recombinant 6PGD, NADPH absorbance 341 nm; at 10 µM; stronger effect = higher value
6-phosphogluconate dehydrogenase, decarboxylating (Homo sapiens), sequence (P52209 whole entry, looked up): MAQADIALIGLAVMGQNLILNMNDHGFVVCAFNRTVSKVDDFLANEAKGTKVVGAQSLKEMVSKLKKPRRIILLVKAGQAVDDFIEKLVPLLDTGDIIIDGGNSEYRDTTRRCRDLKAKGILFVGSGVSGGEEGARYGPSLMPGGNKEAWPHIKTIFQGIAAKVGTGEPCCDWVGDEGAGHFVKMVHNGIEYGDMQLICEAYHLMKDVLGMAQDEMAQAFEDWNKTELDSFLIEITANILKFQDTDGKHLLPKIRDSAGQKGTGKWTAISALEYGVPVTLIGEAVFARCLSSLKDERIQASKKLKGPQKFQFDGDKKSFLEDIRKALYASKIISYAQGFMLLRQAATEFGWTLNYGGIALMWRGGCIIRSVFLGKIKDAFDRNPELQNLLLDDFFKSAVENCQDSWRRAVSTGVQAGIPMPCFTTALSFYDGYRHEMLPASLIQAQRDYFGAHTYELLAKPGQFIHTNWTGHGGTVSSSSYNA

[13] = differential killing of epithelial or mesenchymal cells, primary screen, imaging, PC-3E GFP, TEM4-18 mCherry, co-culture (AID 1345086;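 active = compounds killing one labelled cell type while sparing the other, by normalised counts and ratio limits, not self-fluorescent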;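 for all read-outs here: cells exposed to compound for 72 h before imaging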;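 for red/green cell ratio (normalised): normalised mesenchymal count divided by normalised epithelial count so high means epithelial killing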); conditions: imaging cell counts, at 1 µM; for red/green cell ratio (normalised): actives lie on both sides, counts scaled to control wells, 1 = unselective
[14] = sensitizers of A549 cells to miR-34 induction, primary screen, imaging, A549 dox-inducible miR-34, nuclei and caspase counts (AID 1347080;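 active = compounds whose cell count with miR-34 switched on is under 0.7 times the count with it off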); conditions: A549 miR-34 inducible, Hoechst nuclei count, 48 h
[15] = survival rescue of mitochondrial mutant cells in low glucose, primary screen, MELAS cybrids, Rieske KO mouse fibroblasts, CellTiter-Glo (AID 1508586;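 active = mean z-score across replicates of 1.96 or higher in either the MELAS or the Rieske mutant cell line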;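 note: z relative to plate mean and SD of compound and empty wells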)
[16] = molecular target: NAD(+) hydrolase SARM1 (Homo sapiens) (UniProt Q6SZW1); experiment: SARM1 TIR NADase inhibitors, cell lysate, NAD-Glo luminescence (AID 1508614;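 active = compound whose remaining NAD level is above about 45 nM, limit read from the data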;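 note: higher remaining NAD means stronger inhibition of SARM1 NADase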); conditions: SAM-TIR HEK293T lysate NADase, at 1 µM, stronger effect = higher value
NAD(+) hydrolase SARM1 (Homo sapiens), sequence (Q6SZW1 whole entry, looked up): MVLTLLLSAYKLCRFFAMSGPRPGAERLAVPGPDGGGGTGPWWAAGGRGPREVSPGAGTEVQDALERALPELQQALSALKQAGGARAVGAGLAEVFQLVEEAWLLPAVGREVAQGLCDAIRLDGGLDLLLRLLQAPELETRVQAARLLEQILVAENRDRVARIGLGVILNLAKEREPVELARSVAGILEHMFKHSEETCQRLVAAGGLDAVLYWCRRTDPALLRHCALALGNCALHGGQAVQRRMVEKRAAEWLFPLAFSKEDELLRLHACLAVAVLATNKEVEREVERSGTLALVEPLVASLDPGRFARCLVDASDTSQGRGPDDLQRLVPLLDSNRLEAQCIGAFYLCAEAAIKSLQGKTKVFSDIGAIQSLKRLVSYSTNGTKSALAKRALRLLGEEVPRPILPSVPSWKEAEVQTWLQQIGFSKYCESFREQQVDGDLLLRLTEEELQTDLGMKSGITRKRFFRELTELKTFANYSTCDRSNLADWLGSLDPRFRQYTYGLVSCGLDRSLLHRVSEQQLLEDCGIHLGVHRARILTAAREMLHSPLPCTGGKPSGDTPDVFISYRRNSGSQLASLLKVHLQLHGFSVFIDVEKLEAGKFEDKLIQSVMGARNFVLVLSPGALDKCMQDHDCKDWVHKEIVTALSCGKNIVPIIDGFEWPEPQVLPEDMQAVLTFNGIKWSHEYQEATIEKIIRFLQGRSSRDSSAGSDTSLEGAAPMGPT

F380Y = experiment: modulators of BK channel variants, profiling panel, selectivity assay, cell-based, U2OS BacMam, thallium flux, beta subunits (AID 1259406); conditions: at 30 µM;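 note: initial slope of Thallos dye fluorescence rise after thallium is added; log ratio against the mean of 0.3% DMSO vehicle wells on the same plate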
F380Y/beta2Delta = experiment: as above; conditions: at 30 µM
[17] = molecular target: Calcium-activated potassium channel subunit alpha-1 (Homo sapiens) + Leucine-rich repeat-containing protein 26 (Homo sapiens) (UniProt Q12791+Q2I0M4); experiment: as above; conditions: F380Y/Slo1WT/gamma1, at 30 µM
Calcium-activated potassium channel subunit alpha-1 (Homo sapiens) + Leucine-rich repeat-containing protein 26 (Homo sapiens), sequence (Q2I0M4 whole entry, looked up, the tested form may be a part, one chain of several): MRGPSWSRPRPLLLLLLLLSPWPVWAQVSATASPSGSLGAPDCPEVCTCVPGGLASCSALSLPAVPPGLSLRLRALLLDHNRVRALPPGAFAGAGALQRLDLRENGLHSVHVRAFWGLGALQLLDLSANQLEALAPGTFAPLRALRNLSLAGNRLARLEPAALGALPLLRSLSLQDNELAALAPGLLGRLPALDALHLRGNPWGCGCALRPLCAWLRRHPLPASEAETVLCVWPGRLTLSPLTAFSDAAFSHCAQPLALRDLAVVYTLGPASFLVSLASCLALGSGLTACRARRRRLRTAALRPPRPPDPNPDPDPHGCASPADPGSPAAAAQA

[18] = molecular target: Mitogen-activated protein kinase 7 (Homo sapiens) (UniProt Q13164); experiment: ERK5 transactivation activators in reporter cells, primary screen, cell-based, HTS (AID 1508626;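 active = luciferase signal above three times the same-plate solvent-only control wells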;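 note: luciferase driven by Gal4-ERK5 fusion binding five Gal4 sites before minimal TATA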); conditions: HeLa Gal4-ERK5 transactivation, 18 h, at 5 µM, stronger effect = higher value
Mitogen-activated protein kinase 7 (Homo sapiens), sequence (Q13164 whole entry, looked up, the tested form may be a part): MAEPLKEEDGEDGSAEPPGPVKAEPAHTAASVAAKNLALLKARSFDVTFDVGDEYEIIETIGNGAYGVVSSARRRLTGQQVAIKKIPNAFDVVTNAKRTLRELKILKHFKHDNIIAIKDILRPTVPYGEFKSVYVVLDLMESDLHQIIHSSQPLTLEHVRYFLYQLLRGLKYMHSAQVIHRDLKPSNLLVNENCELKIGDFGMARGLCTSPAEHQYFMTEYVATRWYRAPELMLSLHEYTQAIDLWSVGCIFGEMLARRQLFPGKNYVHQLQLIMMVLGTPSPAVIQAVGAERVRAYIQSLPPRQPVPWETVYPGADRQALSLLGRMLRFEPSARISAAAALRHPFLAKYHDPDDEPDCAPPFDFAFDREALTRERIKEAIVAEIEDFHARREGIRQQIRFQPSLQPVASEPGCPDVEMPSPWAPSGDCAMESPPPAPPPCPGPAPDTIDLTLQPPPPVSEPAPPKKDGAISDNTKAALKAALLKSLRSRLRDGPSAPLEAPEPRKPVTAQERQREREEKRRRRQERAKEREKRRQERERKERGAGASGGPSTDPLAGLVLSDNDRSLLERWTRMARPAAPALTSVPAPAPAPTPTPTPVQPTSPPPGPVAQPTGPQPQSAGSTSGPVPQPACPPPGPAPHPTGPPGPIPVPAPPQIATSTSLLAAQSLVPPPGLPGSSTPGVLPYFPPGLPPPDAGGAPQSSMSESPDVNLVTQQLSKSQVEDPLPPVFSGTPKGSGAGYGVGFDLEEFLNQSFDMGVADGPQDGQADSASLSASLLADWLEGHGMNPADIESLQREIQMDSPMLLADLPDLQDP

[19] = measured here: epithelial PC-3E GFP cell survival
[20] = measured here: mesenchymal TEM4-18 mCherry cell survival
[21] = measured here: relative caspase fold change +Dox/-Dox
[22] = MELAS cybrid survival, CellTiter-Glo 48 h, stronger effect = higher value
[23] = Rieske KO mouse fibroblast survival, CellTiter-Glo 72 h

CN(C)CCC[C@@]1(c2ccc(F)cc2)OCc2cc(C#N)ccc21
1.13: normalised cell number [13, 19]
9600 and 9400: cell count ([14]; measured here: total cells with miR-34 induction, stronger effect = lower value)
1.12: normalised cell number [13, 20]
inactive: inhibition [1] -1.98% | inhibition [2] 6.83% | fluorescence ratio [3] 0.96 | nuclear beta-catenin stimulation ([4]; at 10 µM) 2.2% | viability decrease [6] 4.6% | tube area decrease [7] 3.6% | GLP1 secretion stimulation [8] 10.5% | inhibition of viability [9] -13.4% | viability decrease (inhibition) [11] 24.4% | inhibition [12] 8.36% | red/green cell ratio (normalised) [13] 0.99 | fold change ([14]; stronger effect = lower value, cell number ratio, induced over uninduced) 1.02 and 0.891 | z-score [15, 22] -0.471 and -0.676 | remaining NAD [16] 10 nM | log fold change Tl+ flux (F380Y) 0.0406 | log fold change Tl+ flux (F380Y/beta2Delta) 0.0188 | log fold change Tl+ flux [17] -0.0413
-0.0102 and -1.12: z-score [15, 23]
9420 and 10600: cell count ([14]; measured here: total cells without miR-34 induction)
active: insulin secretion stimulation [5] 31.7% | viability decrease (inhibition) [10] 66.3%
2.21 and 1.15: fold change [14, 21]
-0.7%: nuclear beta-catenin stimulation ([4]; stimulation, at 2 µM)

Cc1ccc(Cl)c(Nc2ccccc2C(=O)O)c1Cl
inactive: inhibition [1] 0.45% | inhibition [2] -0.48% | fluorescence ratio [3] 1 | nuclear beta-catenin stimulation ([4]; at 10 µM) 0.5% | insulin secretion stimulation [5] -1.1% | viability decrease [6] 8.4% | tube area decrease [7] 22.9% | GLP1 secretion stimulation [8] 5% | inhibition of viability [9] 35.8% | inhibition [12] 7.02% | red/green cell ratio (normalised) [13] 0.98 | z-score [15, 22] -0.277 and 0.657 | remaining NAD [16] 10 nM | luciferase signal [18] 48 AU
active: viability decrease (inhibition) [10] 58.5% | viability decrease (inhibition) [11] 78.5% | log fold change Tl+ flux (F380Y) 0.212 | log fold change Tl+ flux (F380Y/beta2Delta) 0.243 | log fold change Tl+ flux [17] 0.122
0.9: normalised cell number [13, 20]
-0.131 and 0.573: z-score [15, 23]
1.2%: nuclear beta-catenin stimulation ([4]; stimulation, at 2 µM)
0.92: normalised cell number [13, 19]

CCN(CC)CCNC(=O)c1ccc(N)cc1
-0.144 and -0.31 and 0.675: z-score [15, 23]
0.59: normalised cell number [13, 20]
0.66: normalised cell number [13, 19]
2.4%: nuclear beta-catenin stimulation ([4]; stimulation, at 2 µM)
inactive: nuclear beta-catenin stimulation ([4]; at 10 µM) 1.2% | insulin secretion stimulation [5] 1.1% | viability decrease [6] 1.4% | tube area decrease [7] 8.7% | GLP1 secretion stimulation [8] 2.8% | inhibition of viability [9] 15.3% | viability decrease (inhibition) [10] -11.5% | viability decrease (inhibition) [11] -4.7% | inhibition [12] 13.2% | red/green cell ratio (normalised) [13] 0.9 | z-score [15, 22] -0.241 and -0.159 and 0.703 | remaining NAD [16] 10 nM | luciferase signal [18] 56 AU | log fold change Tl+ flux (F380Y) -0.0589 | log fold change Tl+ flux (F380Y/beta2Delta) 0.0202 | log fold change Tl+ flux [17] 0.0259

CCOC(=O)[C@H](CCc1ccccc1)N[C@@H](C)C(=O)N1Cc2ccccc2C[C@H]1C(=O)O
0.3%: nuclear beta-catenin stimulation ([4]; stimulation, at 2 µM)
1.17: normalised cell number [13, 19]
1.45 and 1.07 and 4.39: fold change [14, 21]
-0.486 and -0.81: z-score [15, 23]
inactive: inhibition [1] -8.64% | inhibition [2] -0.48% | fluorescence ratio [3] 1.04 | nuclear beta-catenin stimulation ([4]; at 10 µM) 2.5% | insulin secretion stimulation [5] 0.7% | viability decrease [6] -30.1% | tube area decrease [7] -10% | GLP1 secretion stimulation [8] 2.9% | inhibition of viability [9] 3.6% | viability decrease (inhibition) [10] 28.5% | viability decrease (inhibition) [11] 6% | inhibition [12] -10.1% | red/green cell ratio (normalised) [13] 0.95 | z-score [15, 22] 0.64 and 0.208 | remaining NAD [16] 10 nM | luciferase signal [18] 64 AU | log fold change Tl+ flux (F380Y) 0.032 | log fold change Tl+ flux (F380Y/beta2Delta) 0.0255 | log fold change Tl+ flux [17] 0.0143
1.12: normalised cell number [13, 20]
